Inconclusive results are not listed. Calls of active or inactive are those of the source. Unless noted, the call rests on the fitted dose curve.
Experiments:
[1] = Nuclear factor erythroid 2-related factor 2/antioxidant responsive element (Nrf2/ARE) small molecule agonists: qHTS cell viability counter screen in human keratinocytes (AID 1919968; active means well fitted curve in the direction sought with a large enough effect in the repeat runs; an effect the other way counts as inactive or inconclusive; further: nearly all actives have a fitted effect of over 55% in size)
Summary of the method: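 Cells of the KeratinoSens line were plated at 1,500 per well and left for 5 h before compound transfer from DMSO stocks. After a 23 h incubation (37 C, 5% CO2), CellTiter-Fluor was added. Signal was taken as fluorescence intensity 1 h later.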

[2] = Nuclear factor erythroid 2-related factor 2/antioxidant responsive element (Nrf2/ARE) small molecule agonists: luciferase reporter gene qHTS assay in human keratinocytes (AID 1919969); further: nearly all actives have a fitted effect of over 35% in size
[3] = molecular target: Gonadotropin-releasing hormone receptor (Homo sapiens) (UniProt P30968); experiment: Human gonadotropin-releasing hormone receptor (GnRHR) small molecule agonists, calcium flux assay in GnRHR-HEK293 cells (AID 1920063); further: nearly all actives have a fitted effect of over 35% in size
Chain of Gonadotropin-releasing hormone receptor (Homo sapiens) (P30968 whole entry, looked up): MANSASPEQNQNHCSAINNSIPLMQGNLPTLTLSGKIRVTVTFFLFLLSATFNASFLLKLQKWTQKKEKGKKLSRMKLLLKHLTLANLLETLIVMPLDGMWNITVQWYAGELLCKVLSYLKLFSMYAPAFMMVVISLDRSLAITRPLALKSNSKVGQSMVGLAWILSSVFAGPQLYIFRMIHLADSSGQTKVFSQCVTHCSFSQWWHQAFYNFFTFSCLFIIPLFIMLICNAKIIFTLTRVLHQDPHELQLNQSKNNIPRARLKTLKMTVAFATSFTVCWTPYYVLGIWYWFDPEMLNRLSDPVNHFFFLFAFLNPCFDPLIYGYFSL
Summary of the method: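 Compounds dissolved in DMSO are pin-transferred onto dye-loaded GnRHR-HEK293 cells, which were seeded 18 h before at 37 C/5% CO2. Calcium signal is read as fluorescence intensity at 1 s intervals for 3 min.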

[4] = molecular target: KiSS-1 receptor (Homo sapiens) (UniProt Q969F8); experiment: Human kisspeptin (KISS1R) small molecule agonists, calcium flux assay in KISS1R-HEK293 cells (AID 1920064; active means well fitted curve in the direction sought with a large enough effect in the repeat runs; an effect the other way counts as inactive or inconclusive)
Chain of KiSS-1 receptor (Homo sapiens) (Q969F8 whole entry, looked up): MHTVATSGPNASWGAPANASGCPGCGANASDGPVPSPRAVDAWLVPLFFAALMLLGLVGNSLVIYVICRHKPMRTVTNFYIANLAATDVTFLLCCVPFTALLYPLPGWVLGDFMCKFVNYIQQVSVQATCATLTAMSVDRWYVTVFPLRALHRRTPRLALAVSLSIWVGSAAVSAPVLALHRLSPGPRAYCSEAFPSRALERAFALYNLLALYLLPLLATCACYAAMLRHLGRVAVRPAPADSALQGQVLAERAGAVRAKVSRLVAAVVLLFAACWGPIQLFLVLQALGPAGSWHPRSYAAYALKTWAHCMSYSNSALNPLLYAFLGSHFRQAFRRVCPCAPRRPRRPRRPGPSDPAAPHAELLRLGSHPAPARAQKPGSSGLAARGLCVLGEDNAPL
Summary of the method: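 Cell line: HEK293, stable human KISS1R. Dye loading 1 h at 37 C after 18 h culture. Read: kinetic fluorescence, 480/540 nm, 3 min at 1 s intervals.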

[5] = G protein-coupled receptor (GPCR) small molecule agonists, calcium flux assay: HEK293 wild type cell line counter screen (AID 1920065)
Summary of the method: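 Tox21 10K compounds, 15 concentrations each in triplicate, pin-transferred in DMSO onto dye-loaded cells; kinetic read at 480/540 nm for 3 min, 1 s intervals.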

[6] = p53 small molecule agonists, cell-based qHTS assay with human liver microsomes (AID 1963577)
Summary of the method: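 Fluorescence of the beta-lactamase reporter in p53RE-bla cells, detected with LiveBLAzer substrate (2 h, room temperature, dark), served as the read-out after 16 h compound exposure at 37 C with human liver microsomes and NADPH, each 0.5 mg/mL final.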

[7] = p53 small molecule agonists, cell-based qHTS assay with rat liver microsomes (AID 1963578)
Summary of the method: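 Cells carrying a p53 response element–beta-lactamase reporter were plated and rested 5 h, then dosed with compound in DMSO plus rat liver microsomes and NADPH, each at 0.5 mg/mL final. After 16 h at 37 C, LiveBLAzer substrate was added for 2 h.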

[8] = p53 small molecule agonists, cell-based qHTS assay with human liver microsomes: qHTS cell viability counter screen (AID 1963579); further: nearly all actives have a fitted effect of over 45% in size
Summary of the method: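 Cytotoxicity counter screen: p53RE-bla, 4,000 cells/well; 5 h settle, 37 C/5% CO2; cpd + HLM 0.5 mg/mL + NADPH 0.5 mg/mL (final); 16 h, 37 C; CellTiter-Glo, 30 min RT, luminescence.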

[9] = p53 small molecule agonists, cell-based qHTS assay with rat liver microsomes: qHTS cell viability counter screen (AID 1963580); further: nearly all actives have a fitted effect of over 45% in size
Summary of the method: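 Luminescent ATP readout (CellTiter-Glo, 30 min at room temperature) reports viability of p53RE-bla HCT-116 cells after 16 h at 37 C with test compounds under metabolic activation by rat liver microsomes and NADPH at 0.5 mg/mL final each.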

[10] = p53 small molecule agonists, cell-based qHTS assay: qHTS cell viability counter screen (AID 1963581); further: nearly all actives have a fitted effect of over 45% in size
Summary of the method: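 ATP content measured by luminescence in HCT-116 p53RE-bla cells treated 16 h at 37 C, same wells as the reporter screen.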

[11] = p53 small molecule agonists, cell-based qHTS assay (AID 1963582; active means well fitted activation curve with a large enough effect in the signal ratio in the repeat runs, not every such curve was filed as active; the % refers to the signal ratio)
Summary of the method: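 16 h compound exposure (37 C) of p53 response element–bla cells, preceded by 5 h recovery at 37 C/5% CO2; read-out via LiveBLAzer B/G FRET substrate, 2 h RT, fluorescence intensity.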

[12] = molecular target: 5-hydroxytryptamine receptor 2A (Homo sapiens) (UniProt P28223); experiment: 5-hydroxytryptamine receptor 2A (HTR2A) small molecule antagonists, cell-based qHTS assay (AID 1963586); further: nearly all actives have a fitted effect of over 45% in size
Chain of 5-hydroxytryptamine receptor 2A (Homo sapiens) (P28223 whole entry, looked up): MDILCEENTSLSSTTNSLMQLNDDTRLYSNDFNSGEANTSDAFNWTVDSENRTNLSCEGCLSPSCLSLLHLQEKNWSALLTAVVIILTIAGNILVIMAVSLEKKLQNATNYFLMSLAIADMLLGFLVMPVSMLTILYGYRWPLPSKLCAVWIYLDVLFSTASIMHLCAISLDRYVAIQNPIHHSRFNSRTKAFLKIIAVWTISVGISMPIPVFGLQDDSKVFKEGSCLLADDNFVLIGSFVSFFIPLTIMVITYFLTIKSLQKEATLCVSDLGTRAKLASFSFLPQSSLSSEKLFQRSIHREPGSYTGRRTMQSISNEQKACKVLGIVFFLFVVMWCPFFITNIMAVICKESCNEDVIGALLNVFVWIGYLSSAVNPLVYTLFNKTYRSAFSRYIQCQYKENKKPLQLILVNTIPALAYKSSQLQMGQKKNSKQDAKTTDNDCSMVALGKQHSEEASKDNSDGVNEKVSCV
Summary of the method: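 CHO cells stably expressing human HTR2A were plated for 18 h at 37 C, then loaded with calcium dye for 1 h. Compounds were preincubated 5 min at room temperature before DOI (4 nM solution) was added. Kinetic fluorescence was read for 3 min.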

[13] = molecular target: 5-hydroxytryptamine receptor 2A (Homo sapiens) (UniProt P28223); experiment: 5-hydroxytryptamine receptor 2A (HTR2A) small molecule agonists, cell-based qHTS assay (AID 1963587); further: nearly all actives have a fitted effect of over 30% in size
Summary of the method: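 HTR2A-CHO cells, plated 18 h at 37 C/5% CO2, dye-loaded 1 h at 37 C; compounds in DMSO added by pin tool (agonist mode). Intracellular calcium flux read as kinetic fluorescence on FDSS over 2 min at 1 s intervals.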

[14] = molecular target: Muscarinic acetylcholine receptor M1 (Homo sapiens) (UniProt P11229); experiment: Cholinergic receptor muscarinic 1 (CHRM1) small molecule antagonists, cell-based qHTS assay (AID 1963588); further: nearly all actives have a fitted effect of over 40% in size
Chain of Muscarinic acetylcholine receptor M1 (Homo sapiens) (P11229 whole entry, looked up): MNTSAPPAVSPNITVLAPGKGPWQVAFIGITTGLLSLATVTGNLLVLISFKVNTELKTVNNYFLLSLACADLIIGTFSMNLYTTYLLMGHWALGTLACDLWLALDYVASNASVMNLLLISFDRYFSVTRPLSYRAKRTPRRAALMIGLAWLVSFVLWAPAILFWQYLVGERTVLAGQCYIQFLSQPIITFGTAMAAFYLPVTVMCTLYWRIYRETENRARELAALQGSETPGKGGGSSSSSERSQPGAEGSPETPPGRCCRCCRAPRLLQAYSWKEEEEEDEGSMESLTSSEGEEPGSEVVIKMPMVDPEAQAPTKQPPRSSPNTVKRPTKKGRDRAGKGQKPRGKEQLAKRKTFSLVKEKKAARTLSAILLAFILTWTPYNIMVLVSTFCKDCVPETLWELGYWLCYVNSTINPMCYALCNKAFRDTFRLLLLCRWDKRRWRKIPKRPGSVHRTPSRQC
Summary of the method: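 Compounds were tested at 15 concentrations in three independent runs. Dye-loaded CHRM1-CHO cells were exposed 5 min at room temperature before stimulation by acetylcholine added at 50nM. Intracellular calcium was read kinetically on FDSS for 3 min.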

[15] = molecular target: Muscarinic acetylcholine receptor M1 (Homo sapiens) (UniProt P11229); experiment: Cholinergic receptor muscarinic 1 (CHRM1) small molecule agonists, cell-based qHTS assay (AID 1963589); further: nearly all actives have a fitted effect of over 35% in size
Summary of the method: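 Homogeneous fluorescence calcium flux, agonist mode. Human M1-expressing CHO cells; compound dosed at 15 concentrations, three independent runs; signal sampled every 1 sec.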

[16] = cAMP Responsive Elements (CRE) small molecule agonists, cell-based qHTS assay (AID 1963590)
Summary of the method: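 HEK 293T cells stably bearing CRE-bla were plated at 2,000 cells per well and rested 18 h. Compounds, positive controls or DMSO were added for 3 h at 37 C. LiveBLAzer B/G substrate was then loaded for 2 h at room temperature.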

[17] = cAMP Responsive Elements (CRE) small molecule antagonists, cell-based qHTS assay (AID 1963591; active means well fitted inhibition curve with a large enough effect in the signal ratio in the repeat runs, not every such curve was filed as active; the % refers to the signal ratio)
Summary of the method: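 First, CRE-bla HEK293T cells settled 18 h at 37 C. Next, compound and 0.25 uM final NKH477 were applied for 3 h. Last, LiveBLAzer B/G substrate was loaded for 2 h at room temperature.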

[18] = molecular target: Beta-2 adrenergic receptor (Homo sapiens) (UniProt P07550); experiment: Adrenergic beta2 receptor (ADRB2) small molecule antagonists, cell-based qHTS assay (AID 1963592); further: series mostly up to about 92 µM; nearly all actives have a fitted effect of over 50% in size
Chain of Beta-2 adrenergic receptor (Homo sapiens) (P07550 whole entry, looked up): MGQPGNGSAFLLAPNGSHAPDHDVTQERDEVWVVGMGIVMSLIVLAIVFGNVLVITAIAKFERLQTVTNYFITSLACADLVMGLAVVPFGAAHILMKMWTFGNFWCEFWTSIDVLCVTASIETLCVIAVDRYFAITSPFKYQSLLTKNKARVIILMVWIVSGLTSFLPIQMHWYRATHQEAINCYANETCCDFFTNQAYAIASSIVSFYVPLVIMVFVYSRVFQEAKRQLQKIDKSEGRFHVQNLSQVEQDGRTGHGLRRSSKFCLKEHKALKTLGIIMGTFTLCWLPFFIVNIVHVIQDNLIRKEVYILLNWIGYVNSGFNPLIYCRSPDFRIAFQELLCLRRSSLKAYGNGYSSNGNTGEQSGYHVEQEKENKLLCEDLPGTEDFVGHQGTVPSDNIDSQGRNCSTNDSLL
Summary of the method: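 Assay format: CHO-ADRB2 cells, 18-20hr seeding at 37C/5% CO2, then compound plus 1nM isoproterenol agonist mix for 0.5hr RT. Homogeneous time-resolved fluorescence cAMP detection after 1hr, expressed as 665/615 nm ratio.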

[19] = molecular target: D(2) dopamine receptor (Homo sapiens) (UniProt P14416); experiment: Dopamine D2 receptor (DRD2) small molecule antagonists, cell-based qHTS assay (AID 1963595; active means well fitted inhibition curve with a large enough effect in the signal ratio in the repeat runs, with a control signal flat; the % refers to the signal ratio)
Chain of D(2) dopamine receptor (Homo sapiens) (P14416 whole entry, looked up): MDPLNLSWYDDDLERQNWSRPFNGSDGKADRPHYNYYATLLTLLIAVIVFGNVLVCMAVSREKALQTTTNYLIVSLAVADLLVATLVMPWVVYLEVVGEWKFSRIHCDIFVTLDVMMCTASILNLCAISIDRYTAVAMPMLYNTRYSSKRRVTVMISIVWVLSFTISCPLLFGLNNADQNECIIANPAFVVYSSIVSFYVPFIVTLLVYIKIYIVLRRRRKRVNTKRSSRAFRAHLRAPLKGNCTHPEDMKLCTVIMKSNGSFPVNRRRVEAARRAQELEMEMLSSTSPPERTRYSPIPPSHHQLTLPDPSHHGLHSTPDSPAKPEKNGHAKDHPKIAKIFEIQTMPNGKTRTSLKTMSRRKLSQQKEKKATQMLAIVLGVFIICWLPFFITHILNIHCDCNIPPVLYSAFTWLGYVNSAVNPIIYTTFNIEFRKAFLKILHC
Summary of the method: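 HEK293 cells stably expressing DRD2 were preincubated with 0.1 mM Ro20-1724, then with compound for 10 min at room temperature. Cells were stimulated with 200 nM NKH477 plus 12 nM quinpirole for 30 min, and cAMP was read by HTRF.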

[20] = molecular target: D(2) dopamine receptor (Homo sapiens) (UniProt P14416); experiment: Dopamine D2 receptor (DRD2) small molecule agonists, cell-based qHTS assay (AID 1963594); further: nearly all actives have a fitted effect of over 35% in size
Summary of the method: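 HEK293 cells stably expressing DRD2 were cultured 24 h at 37 C, then given Ro20-1724 (0.1 mM final) and compounds for 10 min at room temperature. NKH477 (200nM) was then added for 30 min. cAMP was read by HTRF.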

Measured: Potency

ClCc1ccccn1
inactive: [1] | [2] | [3] | [4] | [5] | [6] | [7] | [8] | [9] | [10] | [11] | [12] | [13] | [14] | [15] | [16] | [17] | [18] | [19]

C[C@H]1O[C@H](OC2[C@@H](O)[C@@H](O)C(O)[C@H](O)[C@H]2O)[C@@H](N)C[C@@H]1N=C(N)C(=O)O (stereo partly drawn)
inactive: [1] | [2] | [3] | [4] | [5] | [6] | [7] | [8] | [9] | [10] | [11] | [12] | [13] | [14] | [15] | [16] | [17] | [18] | [20] | [19]

CC(C)CCCCCCOC(=O)c1ccccc1C(=O)OCCCCCCC(C)C
inactive: [1] | [2] | [3] | [4] | [5] | [6] | [7] | [8] | [9] | [10] | [11] | [12] | [13] | [14] | [15] | [16] | [17] | [18] | [19]

O=NN1CCCCCC1
inactive: [1] | [2] | [3] | [4] | [5] | [6] | [7] | [8] | [9] | [10] | [11] | [12] | [13] | [14] | [15] | [16] | [17] | [18] | [20] | [19]

Clc1cccc(C(Cl)(Cl)Cl)n1
inactive: [1] | [2] | [3] | [4] | [5] | [6] | [7] | [8] | [9] | [10] | [11] | [12] | [13] | [14] | [15] | [16] | [17] | [18] | [20] | [19]

CC(C)(C)C(=O)C(Cl)Cl
inactive: [1] | [2] | [3] | [4] | [5] | [6] | [7] | [8] | [9] | [10] | [11] | [12] | [13] | [14] | [15] | [16] | [17] | [18] | [20] | [19]

CCCCOC(=O)CCC(=O)OCCCC
inactive: [1] | [2] | [3] | [4] | [5] | [6] | [7] | [8] | [9] | [10] | [11] | [12] | [13] | [14] | [15] | [16] | [17] | [18] | [20] | [19]

— PubChem BioAssay (Tox21)
